Bioassay records deposited in PubChem by The Scripps Research Institute Molecular Screening Center.
FBW7 activator – activators of human E3 ligase FBW7 | Q969H0 | AlphaScreen FBW7–phospho-cyclin E peptide binding, activator screen | normalized activity (activation), % at 26.1 µM | actives 0.13% (n = 650,000); in the data active means normalized activity above about 1.9%;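 further: purified mutant Fbw7 with reduced substrate affinity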
TEAD-YAP block – TEAD-YAP interaction inhibition; AID 1259422; inhibition, % at 9.12 µM; HEK-TIYL cells, TEAD-Gal4/YAP UAS-luciferase luminescence; actives 1.4% (n = 640,000); in the data active means inhibition above about 32%;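 further: 0% = median of test compound wells and 100% = reference inhibitor wells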
GPR151 ag – human GPR151 activation | Q8TDV0 | PathHunter beta-arrestin GPR151 cells, luminescence | activation, % at 11.2 µM | actives 1% (n = 650,000) | AID 1508602; in the data active means activation above about 4.9%;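 further: 0% = median of compound wells and 100% = cells with positive control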
MITF primary – blocks human microphthalmia-associated transcription factor. AlphaScreen MITF homodimerization, bead proximity signal. actives 0.91% (n = 650,000). inhibition, % at 2.6 µM; in the data active means inhibition above about 50%;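 further: 0% = vehicle wells with protein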
Target sequence (O75030 whole entry, looked up): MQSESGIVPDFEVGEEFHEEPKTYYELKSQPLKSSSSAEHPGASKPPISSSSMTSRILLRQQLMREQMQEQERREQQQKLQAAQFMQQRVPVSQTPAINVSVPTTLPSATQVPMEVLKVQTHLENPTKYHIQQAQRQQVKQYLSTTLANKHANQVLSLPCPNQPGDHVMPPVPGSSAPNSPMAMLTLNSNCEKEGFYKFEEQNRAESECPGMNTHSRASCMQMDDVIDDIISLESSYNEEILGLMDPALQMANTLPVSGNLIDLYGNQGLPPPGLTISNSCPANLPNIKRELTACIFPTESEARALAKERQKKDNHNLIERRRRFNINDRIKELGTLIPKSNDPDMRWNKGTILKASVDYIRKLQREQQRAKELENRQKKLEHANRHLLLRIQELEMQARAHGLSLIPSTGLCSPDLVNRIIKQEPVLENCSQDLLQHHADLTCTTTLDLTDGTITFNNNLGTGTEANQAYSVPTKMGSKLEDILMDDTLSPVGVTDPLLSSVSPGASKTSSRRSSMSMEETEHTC
GPR151 confirm – confirmation of human GPR151 activators; shares compounds with GPR151 ag; GPR151 PathHunter beta-arrestin cells, luminescence, 90 min; % of EA-reagent control over plate median; activation, % at 11.2 µM; 6,700 tested, under 10 active;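 active means mean percent activation across replicates above the confirmation screen cutoff of 4.91%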
GPR119 counter – activates human GPR119 in a GPR151 counter-screen; actives 0.3% (n = 6,700); activation, % at 11.2 µM; shares compounds with GPR151 ag; GPR119 PathHunter beta-arrestin cells, luminescence, 90 min; 0 = compound-well median, 100 = enzyme-acceptor control; AID 1508611;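 active means mean percent activation in the counterscreen above 29.09%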;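 further: counterscreen on off-target GPR119 to flag nonselective hits from the GPR151 activator screen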
An asterisk follows results filed as active; nt = not tested or not shown. The list is not random: actives were taken first. Their share in the collection is about 3.5%.

SMILES	FBW7 activator	TEAD-YAP block	GPR151 ag	MITF primary	GPR151 confirm	GPR119 counter
COc1cccc(C(=O)Nc2c3c(nn2-c2ccc(Oc4ccccc4)cc2)CSC3)c1	0.9	6.3	-0.9	8.2	nt	nt
Nn1c(SCC(=O)NCC(F)(F)F)nnc1-c1cccnc1	0.1	3.7	-0.4	5.5	nt	nt
COc1ccc(C(N)=O)cc1NC(=O)CC(O)(C(F)(F)F)C(F)(F)F	0.0	-9.9	7.3*	48.4	0.0	-10.6
O=S(=O)(NCc1cccs1)c1ccc(-c2ccc(S(=O)(=O)NCc3cccs3)cc2)cc1	0.1	4.2	0.2	-4.5	nt	nt
O=C(Cc1ccc(F)cc1)NCC(c1ccsc1)N1CCCCCC1 (stereo unspecified)	-0.1	-10.2	6.9*	-3.2	-0.1	-6.7
Nc1nonc1-c1nc2ccccc2n1CC(=O)Nc1ccc(Oc2ccccc2)cc1	-0.2	-1.2	0.3	4.3	nt	nt
COc1ccc(CCNC(=O)/C=C\C(=O)O)cc1OC	-0.2	-5.0	5.0*	4.1	1.8	1.0
CCCn1c(C)cc(=O)c2cc([N+](=O)[O-])ccc21	-0.1	0.7	11.4*	15.3	-0.1	-5.8
CCOC(=O)c1sc(N2C(=O)C(=O)/C(=C(/O)c3ccc(F)cc3)C2c2cccc(Br)c2)nc1C (stereo unspecified)	-0.2	-2.6	-1.3	-0.1	nt	nt
O=[N+]([O-])c1ccccc1OCCN1CCCC1	0.0	-5.0	0.2	10.0	nt	nt
CCOC(=O)CSc1nnc2n(CC)c(=O)c3ccccc3n12	0.0	-26.1	-0.2	-8.0	nt	nt
COCCCNC(=O)CN(c1cc(Cl)ccc1Cl)S(C)(=O)=O	0.0	-6.0	10.6*	3.4	0.0	-8.8
COCCNC(=O)c1ccc(OC)cc1	0.6	-2.4	4.9*	-1.3	1.8	0.8
O=C(Nc1ccccc1)c1ccccc1OCC(O)Cn1c2ccccc2c2ccccc21 (stereo unspecified)	0.0	10.5	12.5*	-11.7	-0.2	4.9
O=C(NCCSC1CCCCC1)Nc1ccccc1	-0.1	0.7	5.1*	-10.4	-1.0	-17.9
O=C1N(Cc2cccnc2)C[C@@H]2C[C@@H](c3cccn3-c3ncccn3)N3CCC[C@@]123	0.1	6.8	19.7*	6.9	0.4	-3.6
CC(=O)NC(=S)Nc1ccc(Br)c(C)n1	0.1	-39.6	-2.7	9.2	nt	nt
O=C1CN(c2ccc(S(=O)(=O)N3CCC(Cc4ccccc4)CC3)cn2)CCN1	0.1	-3.8	7.3*	-1.2	0.6	6.8
CC1(C)Cc2cccc(OCC(=O)Nc3ccc(S(=O)(=O)N4CCOCC4)cc3)c2O1	0.5	4.7	-1.4	18.4	nt	nt
Cc1cccc(CN2CCN(C(=O)c3cccc(Cl)c3)CC2)c1	-0.2	8.7	0.6	42.3	nt	nt
COc1ccc(Oc2nc3c(C)cccn3c(=O)c2/C=C(\C#N)C(=O)N2CCCCC2)cc1	-0.1	4.2	0.8	5.9	nt	nt
CCOC(=O)N1CCN(c2cc(N3CCCC3)c(F)cc2[N+](=O)[O-])CC1	0.0	10.9	-1.6	6.8	nt	nt
Cc1ccc(C(=O)NCc2ccc(Cl)cc2)o1	0.2	-7.0	7.7*	4.6	1.2	-8.8
CCOCCn1c(SCC(=O)Nc2ccccc2)nc2c1c(=O)[nH]c(=O)n2C	0.9	6.6	-1.4	22.6	nt	nt
COc1ccc(NS(=O)(=O)c2ccc(OCC(=O)Nc3ccc(C)cc3)cc2)cc1	0.1	-6.7	-0.8	14.5	nt	nt
SMILES	FBW7 activator	TEAD-YAP block	GPR151 ag	MITF primary	GPR151 confirm	GPR119 counter
CCNS(=O)(=O)c1ccc(NC(=O)c2ccc([N+](=O)[O-])cc2)cc1	0.1	1.4	5.1*	24.1	0.2	1.8
Cc1cccc(NC(=O)CCC2CCN(C(=O)c3cc(C)nc(C)n3)CC2)c1	0.1	3.6	5.2*	7.8	0.7	13.6
O=C(CSCc1ccc(Cl)cc1)NCCSCc1ccco1	0.0	-3.1	7.8*	5.4	-0.7	-15.8
O=C(NCCCc1ccncc1)C1CC12CCN(C(=O)c1cc(-c3ccccc3)no1)CC2 (stereo unspecified)	0.8	5.7	6.1*	17.2	1.4	4.7
COc1cc(S(=O)(=O)N2CCN(c3ccc(C)c(C)c3)CC2)ccc1F	0.0	-2.9	5.9*	-0.8	2.3	3.5
CN(C)CCCN(Cc1ccc2c(c1)OCO2)C(=O)NC1CCCCC1	0.4	-1.4	5.2*	6.0	-0.5	-3.4
O=C1N/C(=C/c2ccco2)C(=O)N1c1cccc(Cl)c1	0.1	-11.2	5.2*	-1.9	-0.6	0.7
Cc1ccc(NC(=O)CCNc2c(N3CCCC3)c(=O)c2=O)cc1Cl	-0.1	1.6	12.5*	-5.5	1.4	-4.4
CCc1ccc(CN2CCC(C(=O)NC(C)C)CC2)cc1	0.2	6.5	-0.4	34.1	nt	nt
COc1ccc(CC(=O)Nc2nnc(SCC(=O)N3CCOCC3)s2)cc1OC	-0.1	4.4	0.1	5.7	nt	nt
O=c1[nH]c(C2CC2)nc2cc(-c3cnn(-c4ccc(N5CCOCC5)cc4)c3)ccc12	0.0	-2.9	0.5	-3.3	nt	nt
NC(=O)CC(c1ccccc1)c1ccc2c(c1)OCO2 (stereo unspecified)	-0.1	12.2	6.4*	-0.3	-0.1	6.2
O=C(c1nn2c(C(F)(F)F)cc(-c3cccs3)nc2c1Cl)N1CCCCC1	-0.3	-0.9	6.4*	4.9	0.8	13.2
COC(=O)c1ccc(Cn2cnc3c(nnn3-c3cc(C)cc(C)c3)c2=O)o1	0.2	-3.5	5.0*	-14.0	0.2	1.5
Cc1ccc(-c2nn3c(C)nnc3s2)cc1NC(=O)COc1ccccc1Cl	0.8	-2.2	-0.7	11.1	nt	nt
O=C(Nc1ccc(N2CCOCC2)cc1)C1CCCN(c2ccc(-n3ccnc3)nn2)C1 (stereo unspecified)	0.4	0.5	-0.3	14.2	nt	nt
CC1=NNC(=O)C1CCC(=O)N/N=C\C=C\c1ccco1 (stereo unspecified)	-0.1	-2.4	-0.5	-19.8	nt	nt
CC/C(C)=N/NC(=O)c1cc(Br)cc(Br)c1O	0.1	6.6	0.9	2.8	nt	nt
O=C(c1ccco1)N1CCN(C(=S)NCC2CCCO2)CC1 (stereo unspecified)	0.2	9.4	6.4*	-9.8	0.0	-2.0
Cc1ccccc1N/C(N)=N/c1nc(C(F)(F)F)cc(=O)[nH]1	-0.1	4.1	8.2*	11.0	1.4	8.4
CCOc1cc(C2C(C(=O)OCC3CCCO3)=C(C)NC3=C2C(=O)CCC3)cc(Br)c1O (stereo unspecified)	-0.1	7.2	0.3	-1.3	nt	nt
Oc1cccc(/C=N/Nc2ncnc3nc[nH]c23)c1	0.0	22.0	-3.0	4.8	nt	nt
O=C(N/N=C/c1ccc(O)cc1)c1ccccn1	0.1	-24.3	-6.7	4.8	nt	nt
COc1cc(OC)cc(C(=O)N2CCc3ccccc3C2CNC(=O)Nc2ccc(Cl)c(Cl)c2)c1 (stereo unspecified)	-0.1	3.8	5.3*	-8.4	0.7	9.1
O=C1c2ccccc2C(=O)N1Cc1cccnc1	0.0	-2.6	0.8	10.6	nt	nt
